Assay outcomes from PubChem BioAssay.
TDP1 cell CPT – growth inhibition of DT40 Tdp1-/-;hTDP1 cells with camptothecin (screen for TDP1 inhibitors); AID 686979; 420,000 compounds, 12% hits; chicken DT40 Tdp1-/-;hTDP1 cells + 20 nM CPT, ATP luminescence, 48 h; Potency, µM (titrated, usually from 46.2 µM), most hits filed as inhibitors; also: nearly all actives have a fitted effect of over 55% in size
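Chicken DT40 Tdp1-/- cells complemented with human TDP1, 400 cells/well, exposed to compounds plus 20 nM camptothecin for at least 48 h at 37 C; viability read as ATP content by CellTiter-Glo luminescence.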
IL-1B inflam inh – inflammasome signaling inhibition, IL-1 beta readout; activity change, % at 57.5 µM; 360,000 compounds, 4.7% hits; AID 743279; THP-1 LPS/ATP IL-1B secretion, AlphaLISA, 16 h; hits give low values; in the data active = activity change below about -50%; inconclusive = mostly about -30% to -49%
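Secreted IL-1B measured by AlphaLISA bead assay after 16 h compound exposure of THP-1 cells; compounds (final up to 57.5 uM) added 1 h before LPS (250 ng/mL) and ATP (1.25 mM) stimulation; lower signal means less secretion.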
TDP1 cell noCPT – qHTS for Inhibitors of human tyrosyl-DNA phosphodiesterase 1 (TDP1): qHTS in cells in absence of CPT. DT40 Tdp1-/- hTDP1 cells, no CPT, ATP luminescence, 48 h. 420,000 compounds, 15% hits. Potency, µM (doses to about 46.2 µM), actives largely listed as inhibitors; also: nearly all actives have a fitted effect of over 55% in size
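Seeded 400 DT40-hTDP1 cells/well (vehicle DMSO, no 20 nM CPT); pinned compounds; ≥48 hr at 37 °C; CellTiter-Glo luminescence as viability measure.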
HT1080 IDH1KD tx – kills HT-1080 cells with IDH1 knockdown. Potency, µM (series often up to 46.1 µM), usual class: cytotoxic. HT-1080 IDH1 knockdown viability, ATP luminescence, 48 h. AID 686971. 360,000 compounds, 2% hits
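Knockdown cells (IDH1KD HT-1080) received compounds 2 h after plating at 750 cells/well and were kept 48 h at 37 °C in 5% FBS RPMI. A CellTiter-Glo luminescence read gave % activity for curve fitting.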
HT1080NT lethal – kills 2HG-producing HT-1080-NT fibrosarcoma cells | Potency, µM (titrated, usually from 46.1 µM), most hits filed as cytotoxic | HT-1080-NT fibrosarcoma viability, CellTiter-Glo ATP luminescence, 48 h | 360,000 compounds, 1.6% hits;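 also: NT is the 2HG producing partner of a matched IDH1 knockdown line; nearly all actives have a fitted effect of over 55% in size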
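750 cells/well, RPMI + 5% FBS; 2 h settle, compound pin-transfer, 48 h at 37 degrees C. CellTiter-Glo 10 min RT, luminescence. Normalized to DMSO and media-only wells.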
Of the large screens only hits and unclear results are named; the others gave an inactive call. Shown are actives, neighbours in structure and some others; about 19% of the full set was active somewhere. Unless noted, calls follow the shape of the dose curve; as a rule, active = well fitted curve in the direction sought with a large enough effect; inconclusive = small, poorly fitted or top-dose-only effect, or another doubt; inactive = no such curve, though single readings can be large; an effect the other way counts as inactive or inconclusive.

CCOC(=O)c1sc(NC(C)=O)nc1C	TDP1 cell CPT inconclusive, IL-1B inflam inh inconclusive
CC1(C)CC(C(=O)Nc2ccccc2)C(=O)O1 (stereo not drawn)	none
CCOc1ccc(-c2nc(CSCC(=O)NC3CCCc4ccccc43)c(C)o2)cc1 (stereo not drawn)	TDP1 cell CPT 18µM, IL-1B inflam inh -77, TDP1 cell noCPT inconclusive
Cc1ncc2c(c1CNC(=O)CN1CCCCC1)CCN(C(=O)c1ccc(F)cc1Cl)C2	none (no result: IL-1B inflam inh, HT1080 IDH1KD tx, HT1080NT lethal)
CC1CN(C(=O)c2cc(S(=O)(=O)N3CCCCC3)ccc2Cl)CC(C)O1 (stereo not drawn)	TDP1 cell CPT 16µM, TDP1 cell noCPT 12µM
Clc1cccc(OCCN2CCN(CCOc3cccc(Cl)c3)CC2)c1	TDP1 cell CPT 2.91µM, IL-1B inflam inh -85.4, TDP1 cell noCPT 2.31µM, HT1080 IDH1KD tx inconclusive, HT1080NT lethal inconclusive
Cc1ccc(CNn2cn[nH]c2=S)cc1	none
O=C(CCNS(=O)(=O)c1ccc2c(c1)CCN2C(=O)C1CC1)Nc1ccc(Cl)cc1	TDP1 cell CPT 10µM, TDP1 cell noCPT 12µM (no result: IL-1B inflam inh, HT1080 IDH1KD tx, HT1080NT lethal)
COc1ccc(Cn2c(CO)cnc2SCc2cccc(C)c2)cc1	TDP1 cell CPT inconclusive, TDP1 cell noCPT 26µM (no result: IL-1B inflam inh, HT1080 IDH1KD tx, HT1080NT lethal)
CC(=O)Nc1cc(-c2cccc(C(=O)N(C)C)c2)cn2c(-c3cccc(C(=O)N(C)C)c3)cnc12	TDP1 cell CPT inconclusive, TDP1 cell noCPT inconclusive
Cc1ccc(-c2c(C(=O)N3CCN(c4cccc(C)c4)C(C)C3)oc(=O)c3ccccc23)cc1 (stereo not drawn)	TDP1 cell CPT 15µM, TDP1 cell noCPT inconclusive (no result: IL-1B inflam inh, HT1080 IDH1KD tx, HT1080NT lethal)
Cc1ccccc1OCCN1CCC(Cc2ccccc2)CC1	TDP1 cell CPT inconclusive, TDP1 cell noCPT 21µM
CC1CCC2C(=O)N(c3ccc(NC4CCN(Cc5ccccc5)CC4)c([N+](=O)[O-])c3)C(=O)C2C1 (stereo not drawn)	TDP1 cell CPT inconclusive, TDP1 cell noCPT 16µM
Cc1cc(NC(=O)CNCC(c2ccccc2)N(C)C)c([N+](=O)[O-])cc1C (stereo not drawn)	none
COc1ccc(N2CCN(C(=O)c3cn(C)c(=O)c4c3c3ccccc3n4C)CC2)cc1	TDP1 cell CPT inconclusive, TDP1 cell noCPT 15µM, HT1080 IDH1KD tx inconclusive
N=C1/C(=C\c2ccc(-c3ccc(C(=O)O)cc3)o2)C(=O)N=C2SC=C(c3ccccc3)N12	TDP1 cell CPT inconclusive, IL-1B inflam inh inconclusive, TDP1 cell noCPT inconclusive
Brc1ccc[n+](CCc2ccccc2)c1	none (no result: IL-1B inflam inh, HT1080 IDH1KD tx, HT1080NT lethal)
C=CC(C)(C)c1[nH]c2ccccc2c1C1=C(O)C(=O)C(c2c[nH]c3c(CC=C(C)C)cccc23)=C(O)C1=O	TDP1 cell CPT 13µM, TDP1 cell noCPT 13µM (no result: IL-1B inflam inh, HT1080 IDH1KD tx, HT1080NT lethal)
Cc1ccccc1CN1CCN(CC(=O)NCCCN2CCN(c3ccc(F)cc3)CC2)C1=O	TDP1 cell CPT 16.4µM, IL-1B inflam inh inconclusive, TDP1 cell noCPT 13µM
CN1C(=O)[C@H]2[C@@H](/C=C/c3ccccc3)N3C(=O)CN(CC4CC4)C(=O)[C@@]3(C)[C@H]2C1=O	none
Nc1ccc(S(=O)(=O)N2CCOCC2)cc1	none (no result: IL-1B inflam inh, HT1080 IDH1KD tx, HT1080NT lethal)
Cc1cccc(N2CCCn3c2nc2c3c(=O)n(CCN3CCOCC3)c(=O)n2C)c1	TDP1 cell CPT 21µM, TDP1 cell noCPT inconclusive
CCN(Cc1ccc(OC)c(COC)c1)CC1CCCN(CCc2cccc(F)c2)C1 (stereo not drawn)	TDP1 cell CPT inconclusive, IL-1B inflam inh inconclusive, TDP1 cell noCPT inconclusive, HT1080NT lethal inconclusive
Oc1ccc(C2=NNC(=NCc3ccc4c(c3)OCO4)SC2)c(O)c1	TDP1 cell CPT 3.66µM, TDP1 cell noCPT 4.61µM, HT1080 IDH1KD tx inconclusive, HT1080NT lethal 20.6µM
COc1ccc(NC(=O)C2=C(C)Nc3nc(CCCO)nn3C2c2ccc(OC)c(OC)c2)cc1 (stereo not drawn)	none
COc1cccc(/C=N/NC(=O)c2[nH]c(C)c(C(=O)N/N=C/c3cccc(OC)c3O)c2C)c1O	TDP1 cell CPT 5.2µM, TDP1 cell noCPT 3.3µM
CC12CCC(=O)C=C1CCC1C2C(O)CC2(C)C(c3csc(N)n3)CCC12 (stereo not drawn)	TDP1 cell CPT 3.7µM, TDP1 cell noCPT 3.3µM, HT1080 IDH1KD tx inconclusive, HT1080NT lethal 6.5µM
CCCC(=O)Nc1ccc(NC(=O)c2ccccn2)cn1	TDP1 cell noCPT inconclusive
COc1ccc(OC)c(S(=O)(=O)ON2C(=O)c3ccccc3C2=O)c1	TDP1 cell CPT 2.31µM, TDP1 cell noCPT 1.46µM, HT1080 IDH1KD tx 4.11µM, HT1080NT lethal inconclusive
COc1ccc(CNC(=O)C[C@H]2C[C@H](C(=O)N3CCCCC3)[C@@]3(C)c4[nH]c5ccc(Cl)cc5c4CCN3C2=O)cc1OC	TDP1 cell CPT 18.4µM, IL-1B inflam inh -56.3, TDP1 cell noCPT 11.6µM
CCOc1ccc(NC(=O)CC(c2ccccc2)c2ccc(F)cc2)cc1 (stereo not drawn)	TDP1 cell noCPT 15µM
COC(=O)C1=CN(c2ccc(OC)cc2OC)C(N)=C(C#N)C1c1ccccc1F (stereo not drawn)	TDP1 cell CPT 0.82µM, TDP1 cell noCPT 0.58µM, HT1080 IDH1KD tx 0.73µM, HT1080NT lethal 1.5µM
O=C(CN1CCN(CC(=O)Nc2ccc3c(c2)OC2(CCCCC2)O3)CC1)Nc1cccc(F)c1	TDP1 cell CPT 23µM, TDP1 cell noCPT 16µM (no result: IL-1B inflam inh)
CCOc1ccccc1NC(=O)/C=C/c1ccc(S(=O)(=O)N2CCOCC2)cc1	TDP1 cell CPT inconclusive, TDP1 cell noCPT inconclusive
CCC(=NCCc1c(C)[nH]c2ccc(C)cc12)C1=C(O)CC(c2ccccc2)CC1=O (stereo not drawn)	TDP1 cell CPT 0.58µM, TDP1 cell noCPT 0.82µM, HT1080 IDH1KD tx 1.3µM, HT1080NT lethal inconclusive
C=CCn1c(C)cc(C(=O)COC(=O)/C=C/c2cccc(OC)c2)c1C	none
CCOc1ccc(Br)cc1S(=O)(=O)Nc1ccccc1N1CCOCC1	TDP1 cell CPT inconclusive, TDP1 cell noCPT inconclusive
CN1CCCC(CNC(=O)c2cnn(-c3ncc4c(n3)-c3ccccc3CC4)c2C2CC2)C1 (stereo not drawn)	none (no result: IL-1B inflam inh, HT1080 IDH1KD tx, HT1080NT lethal)
COc1cccc(/C=N/NC(=O)c2c(C)nc3ccc(Cl)cn23)c1O	TDP1 cell CPT 0.92µM, TDP1 cell noCPT 1µM, HT1080 IDH1KD tx inconclusive
NC1=NC(=Nc2ccc(Cl)cc2)c2ccccc21	HT1080 IDH1KD tx inconclusive
Cc1ccc2c(CN3CCN(S(=O)(=O)/C=C/c4ccccc4)CC3)cc(=O)oc2c1	TDP1 cell noCPT inconclusive
CCC1=C(OC(=O)N(CC)CC)N2C(=O)OC(=NCC3CC3)[C@]2(Cc2ccccc2)[C@H]2C1=CC[C@H]1C(=O)N(CC)C(=O)[C@H]12	TDP1 cell CPT 16µM, IL-1B inflam inh inconclusive, TDP1 cell noCPT 21µM, HT1080 IDH1KD tx inconclusive, HT1080NT lethal inconclusive
O=C(NCc1cccnc1)c1cc2nc(-c3cccs3)cc(C(F)(F)Cl)n2n1	TDP1 cell CPT inconclusive, IL-1B inflam inh -67, TDP1 cell noCPT inconclusive
Cc1occc1C(=O)N/N=C/c1c(O)ccc2ccccc12	TDP1 cell CPT 0.65µM, TDP1 cell noCPT 1µM, HT1080 IDH1KD tx 6.5µM, HT1080NT lethal inconclusive
O=C(c1ccccc1Cl)N(Cc1ccc(Br)cc1)N1C(=O)CCC1=O	none
CCc1c(C)nc2ccc(Br)cc2c1SCCC#N	TDP1 cell CPT inconclusive, IL-1B inflam inh -183, TDP1 cell noCPT inconclusive, HT1080 IDH1KD tx inconclusive
COc1ccc(C2c3c(-c4ccccc4)n[nH]c3C(=O)N2c2ccc(C(=O)O)cc2)cc1 (stereo not drawn)	none
Cc1ccc(CNC(=O)c2cc3c(=O)n(Cc4cccnc4)ccc3nc2C)cc1	none (no result: IL-1B inflam inh, HT1080 IDH1KD tx, HT1080NT lethal)
